Experimental findings from PubChem BioAssay are described below.

Molecules are shown by their SMILES.

The test system of assay [1] is Human papillomavirus type 1a protein E7 (residues 44-93). The experiment in a line: small molecules binding HPV E7 44-93 – biochemical, small-molecule microarray, residues 44-93, 635 nm fluorescence, primary screen (AID 1108).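 Further: E7 fragment applied at 1 µg/mL in TBST for 1 h at 4 C; score combines spot fluorescence with its signal to noise ratio.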 The note with it: fluorescence 635 nm, higher = more signal.
A short description of assay [2]: hepatitis C replication reporter changes, two-sided – Huh7 cells, luciferase reporter, HCV replication inhibitor project, primary screen (AID 1109).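 Further: huh7 hepatoma cells harbouring a luciferase neomycin HCV replicon reporter; luciferase luminescence as measure of HCV replicon replication; test concentration not given here.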 The note with it: Huh7 HCV replicon luciferase reporter, 48 h; higher = more signal. Background: In a reporter assay the amount or activity of a reporter protein is the signal.
Assay [3] addresses Left-right determination factor 2 (Homo sapiens) (UniProt O00292). The experiment in a line: small molecules binding LEFTY2 protein – biochemical, small-molecule microarray, 635 nm fluorescence scan, primary screen (AID 1110). The note with it: higher = more signal.
Assay [4] addresses Calmodulin-1 (Homo sapiens) (UniProt P0DP23). Nature of the assay: small molecules binding calmodulin-1 with EGTA – biochemical, small-molecule microarray, Cy5-labelled CALM1, profiling panel (AID 1111).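 Further: labelled calmodulin applied in Tris saline Tween buffer holding calcium plus EGTA and DTT.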 The note with it: Cy5-CALM1 binding fluorescence, higher = more signal.
Assay [5] shares this target. The experiment in a line: small molecules binding Ca-loaded calmodulin-1 – biochemical, small-molecule microarray, Cy5-labelled CALM1, plus calcium, artefact control for SMM control-protein annotation, profiling panel (AID 1112).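 Further: score merges spot fluorescence with signal to noise from triplicate slides.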 The note with it: Cy5-CALM1 binding fluorescence, higher = more signal.
Assay [6] in a line: probe aWnt5a binding to arrayed compounds – biochemical, biotinylated probe, 635/667 nm fluorescence, primary screen (AID 1113).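 Further: score merges 667 nm fluorescence intensity with signal-to-noise per printed feature.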 The note with it: small-molecule microarray, higher = more signal.
A short description of assay [7]: probe aShh binding to arrayed compounds – biochemical, biotinylated probe, 635/667 nm fluorescence, primary screen (AID 1114).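 Further: probe is biotin-labelled aShh protein from a stem cell growth factor screen; measures binding of labelled protein to compounds printed on the slide; score merges feature fluorescence at 667 nm with signal-to-noise.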 The note with it: small-molecule microarray, higher = more signal.
Assay [8] in a line: probe aNog binding to arrayed compounds – biochemical, biotinylated probe, 635/667 nm fluorescence, primary screen (AID 1115).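 Further: probe is biotinylated aNog protein used at 0.15 µg/mL for 1 h at 4 C; z-score combines 667 nm fluorescence of each spot with its signal to noise.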 The note with it: small-molecule microarray, higher = more signal.
Assay [9] concerns the target Torsin-1A-interacting protein 1 (Homo sapiens) (UniProt Q5JTV8). Nature of the assay: compound microarray binding of lysate hLAP1 – cell lysate, small-molecule microarray, COS7 lysate, 635/667 nm fluorescence, primary screen (AID 1116). The note with it: 635 nm fluorescence, higher = more signal.
Assay [10] addresses Alpha-bungarotoxin (Bungarus multicinctus) (UniProt P60615). The experiment in a line: compounds binding labelled alpha-BTX control protein – biochemical, small-molecule microarray, Alexa647 label, 635/667 nm fluorescence, artefact control for SMM control protein annotation, profiling panel (AID 1117). The note with it: alpha-BTX-A647 binding fluorescence, higher = more signal.

Sequence of Left-right determination factor 2 (Homo sapiens) (O00292 whole entry, looked up): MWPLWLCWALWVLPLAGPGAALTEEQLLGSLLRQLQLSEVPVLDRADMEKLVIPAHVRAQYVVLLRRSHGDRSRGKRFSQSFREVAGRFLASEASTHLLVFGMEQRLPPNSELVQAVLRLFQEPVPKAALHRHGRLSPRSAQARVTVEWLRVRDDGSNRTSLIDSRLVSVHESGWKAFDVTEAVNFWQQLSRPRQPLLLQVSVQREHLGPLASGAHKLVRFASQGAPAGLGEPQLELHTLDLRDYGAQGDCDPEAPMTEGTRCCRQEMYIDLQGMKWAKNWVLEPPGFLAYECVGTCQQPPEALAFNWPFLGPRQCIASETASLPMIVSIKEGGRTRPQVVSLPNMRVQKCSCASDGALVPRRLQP
Sequence of Alpha-bungarotoxin (Bungarus multicinctus) (P60615 whole entry, looked up): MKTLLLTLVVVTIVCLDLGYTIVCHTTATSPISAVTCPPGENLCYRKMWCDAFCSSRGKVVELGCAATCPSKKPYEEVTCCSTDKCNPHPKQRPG
Sequence of Torsin-1A-interacting protein 1 (Homo sapiens) (Q5JTV8 whole entry, looked up): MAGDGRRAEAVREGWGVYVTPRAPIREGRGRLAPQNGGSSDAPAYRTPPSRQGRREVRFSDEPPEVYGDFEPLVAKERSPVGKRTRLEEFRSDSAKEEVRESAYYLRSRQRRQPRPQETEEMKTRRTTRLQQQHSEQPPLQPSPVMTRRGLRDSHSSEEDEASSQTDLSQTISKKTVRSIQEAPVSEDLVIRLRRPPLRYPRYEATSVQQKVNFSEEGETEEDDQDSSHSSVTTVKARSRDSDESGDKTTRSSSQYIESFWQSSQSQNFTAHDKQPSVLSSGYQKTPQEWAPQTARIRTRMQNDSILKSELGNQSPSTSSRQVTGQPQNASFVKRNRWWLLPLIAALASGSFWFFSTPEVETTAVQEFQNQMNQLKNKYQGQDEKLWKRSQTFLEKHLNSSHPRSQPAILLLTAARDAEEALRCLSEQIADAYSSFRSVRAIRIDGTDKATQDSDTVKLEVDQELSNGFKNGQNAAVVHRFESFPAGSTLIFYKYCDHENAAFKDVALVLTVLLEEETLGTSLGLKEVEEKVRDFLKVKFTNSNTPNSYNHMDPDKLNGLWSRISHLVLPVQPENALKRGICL

On to `CN(C)CCCC[C@@H]1NC(=O)[C@H]2C[C@@H](C(=O)NCc3ccc(F)cc3)[C@@H](c3ccc(O)cc3)N2C1=O`, for which the composite z-score in [1] was -0.247; in assay [3], 1.15; in assay [4], -1.08; in [5], 0.354; in [6], -0.0748; in assay [7], 0.365. In addition, the results for the composite z-score in [8], in assay [9] and in assay [10] were -0.273, 1.03 and 2.5, respectively. Also, the z-score in assay [2] came out at 0.206.

Regarding `CCOC(=O)C1=CCC(c2cc3ccccc3[nH]2)N(S(=O)(=O)c2ccccc2[N+](=O)[O-])C1` (stereo not given), the composite z-score was 0.833 in [1]; -0.335 in assay [3]; -0.115 in assay [4]; -0.472 in assay [5]; 0.0839 in assay [6]; 0.0121 in assay [7]. Further, the composite z-score was -0.142 in assay [8], 0.161 in [9] and 1.97 in [10]. Also, in [2], the z-score was -1.86.

For `CC1CC/C=C\[C@H]2OC34C=CCN(CCN5CCOCC5)C(=O)[C@H]3N(CCCCCCO)C(=O)[C@@H]4C2C(=O)O1` (stereo not given in full), the composite z-score was -1.14 in [1]; -1.12 in assay [3]; -0.482 in [4]; -0.42 in assay [5]; -0.232 in assay [6]; -0.154 in assay [7]. Also, the results for the composite z-score in [8], in assay [9] and in assay [10] were -0.305, -0.933 and -0.307, respectively. Besides, in assay [2], the z-score was -0.709.

As to `COC(=O)[C@@]1(Cc2ccccc2)[C@@H]2[C@@H](CC(=O)[C@H]2CC(=O)C(=O)N(C)C)CN1C(=O)c1ccccc1`, the composite z-score in [1] is 0.426; in [3], -0.116; in assay [4] it was 0.518; in assay [5] it was 0.599; in assay [6], 0.0078; in assay [7], -0.0322. For the same compound, the values for the composite z-score in assay [8], in assay [9] and in assay [10] were 0.859, 1.38 and 0.43, respectively. This compound showed a z-score in assay [2] of -0.96.

Take `O=C1C2C=CC(C(O)c3cccc(O)c3)N(Nc3ccccc3F)C2C(=O)N1c1ccccc1` (stereo not given): the composite z-score is 0.623 in assay [1]; -0.31 in assay [3]; -0.325 in assay [4]; -0.607 in [5]; -0.0425 in [6]; 0.656 in assay [7]. Also, the composite z-score was -0.261 in [8], -0.165 in assay [9] and -0.234 in assay [10]. The compound also showed a z-score in assay [2] of -2.21.

Take `C=CCNC(=O)[C@@H]1[C@H]2C(=O)O[C@H](c3ccccc3)[C@H](c3ccccc3)N2[C@H](c2ccccc2OCCO)[C@@]12C(=O)N(C(=O)OCCOC)c1ccc(C#CCCO)cc12`: the composite z-score is 1.34 in assay [1]; 0.0333 in assay [3]; 1.66 in assay [4]; 0.428 in assay [5]; -0.006 in assay [6]; 0.131 in assay [7]. The composite z-score in assay [8] was -0.305; in assay [9] it was 0.87; in [10], 0.274. In addition, the z-score in [2] was -1.82.

Turning to `COC(=O)[C@]1(CO)N=C(c2ccc(OCCCO)cc2)O[C@@H]1c1ccccc1CN=[N+]=[N-]`, the composite z-score in assay [1] is -0.0942; in [3], -0.266; in assay [4] it was -0.738; in [5], -0.0036; in assay [6] it was -0.145; in assay [7], 0.0611. Further, the composite z-score in [8] was -0.0007; in assay [9], 0.751; in assay [10], -0.0756. In assay [2], this compound registered a z-score of 0.606.

Take `COc1ccc(CCNC(=O)[C@@]2(Sc3ccc(C)cc3)CC(=O)N(C(C)C)[C@@H]2c2ccc(CO)cc2)cc1`: the composite z-score is 0.889 in assay [1]; -2.73 in assay [3]; 0.359 in assay [4]; -0.242 in assay [5]; -0.28 in assay [6]; 0.0121 in assay [7]. Also, the composite z-score in assay [8] was -0.209; in [9], -1.16; in [10], -0.563. For the same compound, the z-score in assay [2] was -0.887.

`COCCOC(=O)N1C(=O)[C@@]2(c3cc(C#CCCO)ccc31)[C@H](C(=O)N1CCc3cc(OC)c(OC)cc3C1)[C@H]1C(=O)O[C@H](c3ccccc3)[C@H](c3ccccc3)N1[C@@H]2c1ccccc1OCCO`: the composite z-score is 1.4 in [1]; 0.473 in assay [3]; 1.43 in assay [4]; 0.013 in assay [5]; 0.186 in assay [6]; -0.0146 in assay [7]. Besides, the composite z-score in [8] worked out at 0.596; in assay [9], 0.325; in [10], 0.477. Moreover, in assay [2], the z-score is -1.75.

As for `CN(C)C(=O)[C@@]1(CCS(=O)(=O)c2ccccc2)N=C(c2ccc(OCCCO)cc2)O[C@H]1c1ccccc1N=[N+]=[N-]`, the composite z-score is 1.43 in [1]; 0.258 in [3]; -0.038 in [4]; -0.0024 in assay [5]; 0.0445 in assay [6]; 0.199 in [7]. Further, the composite z-score in assay [8] is -0.484; in assay [9] it was 1.56; in [10], 0.901. In addition, the z-score in assay [2] is -0.235.

As for `CCOC(=O)C[C@H]1[C@H](OC(=O)Cc2ccc3c(c2)OCO3)[C@@H](NC(=O)c2ccccc2)c2cc(OCCCO)ccc2N1C(=O)Cc1ccc(OC)cc1`, the composite z-score in assay [1] was 0.334; in [3] it was -0.113; in [4], 1.04; in [5] it was 0.188; in assay [6] it was -0.0545; in [7], -0.0626. Besides, the values for the composite z-score in assay [8], in [9] and in assay [10] were -0.196, 0.435 and 0.774, respectively. The z-score in [2] is -1.53.

With `CCC(CC)C(O)C1C=CC2C(=O)N(C)C(=O)C2N1N1CCCCC1` (stereo not given), the composite z-score is 1.43 in assay [1]; 0.692 in [3]; 1.68 in assay [4]; -0.263 in [5]; 0.0229 in [6]; 0.0381 in assay [7]. For the same compound, the composite z-score in assay [8] is 1.57; in assay [9], 0.103; in [10] it was 1.2. This compound also came in with a z-score in assay [2] of -0.481.

Take `O=C1N(Cc2ccccc2)c2ccccc2[C@H]2OC(c3ccc(OCCCO)cc3)=N[C@@]12Cc1ccccc1`: the composite z-score in assay [1] is 1.03; in assay [3], -0.116; in assay [4], 0.244; in assay [5], -0.0364; in assay [6], 0.067; in [7], 1.06. In addition, the composite z-score in assay [8] was found to be 0.798; in assay [9] it was 0.498; in assay [10], 1.81. The compound also yielded a z-score in [2] of -2.48.

As for `COc1cc(OC)c(C(O)C2C=CC3C(=O)N(c4ccccc4)C(=O)C3N2Nc2ccccc2F)cc1Br` (stereo not given), the composite z-score in assay [1] is 1.31; in assay [3], -0.137; in assay [4] it was 1.96; in assay [5], 0.764; in [6], -0.0462; in [7] it was 0.279. The composite z-score in [8] amounted to 1.62; in assay [9], 1.63; in assay [10], 1.92. The compound further gave a z-score in assay [2] of -1.17.

Regarding `CC1(C)OC[C@@]23C=C(Br)[C@@H](C[C@H]12)[C@@]1(CO1)C3=O`, the composite z-score in [1] is 0.223; in assay [3], 0.841; in [4], 0.0619; in [5], -0.866; in assay [6] it was 0.0937; in [7], -0.0769. Further, the composite z-score in assay [8] was -0.132; in assay [9] it was 0.0611; in assay [10], 0.179. The z-score in assay [2] is -1.33.

For `C=CCC(OC(C)=O)[C@@H]1[C@@H](N(Cc2ccc(-c3cccc(C(F)(F)F)c3)o2)C(=O)Cc2ccc(OC)cc2)c2cc(OCCCO)ccc2N1C(=O)c1ccc2ccccc2n1` (stereo not given in full), the composite z-score in assay [1] is -0.551; in assay [3], -0.323; in assay [4], -0.698; in assay [5] it was -0.605; in [6], -0.0017; in assay [7], -0.0904. Besides, the figures for the composite z-score in assay [8], in [9] and in assay [10] were 0.227, -0.366 and -0.362, respectively. The z-score in [2] was determined as 0.185.
